{"source": "ChEMBL document CHEMBL1961873", "about": "“Compounds: GSK PKIS; Assays: Nanosyn kinase panel” (2012)", "data": [{"target": "Tyrosine-protein kinase Lck (Homo sapiens) (UniProt P06239)", "sequence (P06239 2-509 limits assumed)": "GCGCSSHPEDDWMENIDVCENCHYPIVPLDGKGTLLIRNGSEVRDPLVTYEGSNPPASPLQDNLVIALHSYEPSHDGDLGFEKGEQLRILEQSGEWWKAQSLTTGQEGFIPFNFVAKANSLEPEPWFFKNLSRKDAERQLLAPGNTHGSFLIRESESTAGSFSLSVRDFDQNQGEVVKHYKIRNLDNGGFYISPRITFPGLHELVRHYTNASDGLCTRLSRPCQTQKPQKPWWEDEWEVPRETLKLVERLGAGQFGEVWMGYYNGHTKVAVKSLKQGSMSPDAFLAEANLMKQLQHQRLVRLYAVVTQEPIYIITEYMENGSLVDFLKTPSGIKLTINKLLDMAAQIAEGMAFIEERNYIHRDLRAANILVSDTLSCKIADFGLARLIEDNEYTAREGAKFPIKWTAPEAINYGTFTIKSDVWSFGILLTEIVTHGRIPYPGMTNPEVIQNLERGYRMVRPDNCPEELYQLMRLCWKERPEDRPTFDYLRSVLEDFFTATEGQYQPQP", "details": "at 1 µM", "units": {"inhibition": "%"}, "values": [{"smiles": "CN1CCC(C(=O)Nc2n[nH]c3nnc(-c4ccccc4)cc23)CC1", "inhibition": 4.09}, {"smiles": "COc1cc2ncn(-c3cc(OCc4ccccc4C(F)(F)F)c(C(N)=O)s3)c2cc1OC", "inhibition": 12.6}, {"smiles": "CCn1c(-c2nonc2N)nc2ccncc21", "inhibition": 2.29}, {"smiles": "COc1cc2ncn(-c3cc(OCc4ccccc4Cl)c(C(N)=O)s3)c2cc1OC", "inhibition": 19}, {"smiles": "CC1=C(C(=O)Nc2ccc3[nH]ncc3c2)C(c2ccc(Cl)c(Cl)c2)CC(=O)N1", "note": "(configuration not stated)", "inhibition": 30}, {"smiles": "CS(=O)(=O)CCN(CC#N)Cc1ccc(-c2ccc3ncnc(Nc4ccc(OCc5cccc(F)c5)c(Cl)c4)c3c2)o1", "inhibition": -3.92}, {"smiles": "Nc1ncnc2occ(-c3ccc(NC(=O)Nc4cccc(C(F)(F)F)c4)cc3)c12", "inhibition": 46.7}, {"smiles": "NC(=O)c1ccc(-c2nc(-c3ccccn3)c(-c3ccc4c(c3)OCO4)[nH]2)cc1", "inhibition": 4.07}, {"smiles": "O=C1NC(=O)C(N2CCc3ccccc32)=C1c1ccc(Cl)cc1", "inhibition": 4.29}, {"smiles": "O=C1NC(=O)C(c2ccc(Cl)cc2)=C1Nc1ccc(Cl)c(C(=O)O)c1", "inhibition": 0.35}, {"smiles": "NC(=O)c1cccc(Nc2nccc(Nc3cccc4[nH]ncc34)n2)c1", "inhibition": 81.8}, {"smiles": "CNC(=O)c1cncc(/C=C/c2c(Cl)cccc2Cl)c1", "inhibition": 9.89}, {"smiles": "COc1ccc(-c2coc3ncnc(N)c23)cc1", "inhibition": 6.38}, {"smiles": "Cc1nn(C)c2cc(N(C)c3ccnc(Nc4cccc(S(N)(=O)=O)c4)n3)ccc12", "inhibition": 57.4}, {"smiles": "O=C1NC(=O)C(c2cccc(Cl)c2)=C1Nc1ccc(O)c(Cl)c1", "inhibition": 6.56}, {"smiles": "O=C1Nc2ccc(C(=O)c3ccco3)cc2C1=Cc1cc(Cl)c(O)c(Cl)c1", "inhibition": 12.8}, {"smiles": "NS(=O)(=O)c1ccc(N/N=C2\\C(=O)Nc3ccc(C(=O)NCCc4c[nH]cn4)cc32)cc1", "inhibition": 9.31}, {"smiles": "Nc1nc(-c2ccc3c(c2)C(=Cc2cc(Br)c(O)c(Br)c2)C(=O)N3)cs1", "inhibition": 4.41}, {"smiles": "O=C(Nc1n[nH]c2nc(-c3ccco3)c(Br)cc12)C1CC1", "inhibition": 6.71}, {"smiles": "Cn1cc(C=C2C(=O)Nc3cccnc32)c2ccccc21", "inhibition": 25.5}, {"smiles": "CC1=C(C(=O)Nc2ccc3[nH]ncc3c2)C(c2ccc(F)cc2)NC(=O)N1", "note": "(configuration not stated)", "inhibition": 3.1}, {"smiles": "CCn1c(-c2nonc2N)nc2c(N3CCCC3)nccc21", "inhibition": -0.36}, {"smiles": "COc1cc2c(cc1Nc1nc(N3CCc4ccccc43)c3cc[nH]c3n1)N(C(=O)CN(C)C)CC2", "inhibition": 6}, {"smiles": "Cc1cccc(-c2n[nH]cc2-c2ccc3ncccc3n2)n1", "inhibition": 4.51}, {"smiles": "CCc1cccc(NC(=O)Nc2ccc(Oc3ccc4nc(NC(=O)OC)[nH]c4c3)cc2)c1", "inhibition": 8.47}, {"smiles": "COc1ccc(-c2nn3ncccc3c2-c2ccnc(Nc3ccc(Cl)c(C(F)(F)F)c3)n2)cc1", "inhibition": 5.83}, {"smiles": "Nc1ncnc2occ(-c3ccc(NC(=O)Nc4cc(C(F)(F)F)cc(C(F)(F)F)c4)cc3)c12", "inhibition": 38.8}, {"smiles": "COC(=O)Nc1nc2cc(Oc3ccc(NC(=O)Nc4cccc(C(=O)O)c4)cc3)ccc2[nH]1", "inhibition": -2.81}, {"smiles": "[O-][S+]1CCN(Cc2ccc(-c3ccc4ncnc(Nc5ccc(OCc6ccccc6)c(F)c5)c4c3)o2)CC1", "inhibition": 7.89}, {"smiles": "COc1cc(C=NNc2ncnc3c2cnn3-c2ccccc2)ccc1O", "inhibition": 63.9}, {"smiles": "NCc1ccc(-c2nc(-c3ccc(Cl)c(O)c3)c(-c3ccncc3)[nH]2)cc1", "inhibition": 33}, {"smiles": "Cc1nnc(-c2ccc(C)c(-c3ccc(C(=O)Nc4cccc(C#N)c4)cc3)c2)o1", "inhibition": 2.99}, {"smiles": "CCn1c(-c2nonc2N)nc2c(C#CC(C)(C)O)nc(OC[C@@H](N)c3ccccc3)cc21", "inhibition": 0.18}]}, {"target": "Leukocyte tyrosine kinase receptor (Homo sapiens) (UniProt P29376)", "sequence (P29376 whole entry)": "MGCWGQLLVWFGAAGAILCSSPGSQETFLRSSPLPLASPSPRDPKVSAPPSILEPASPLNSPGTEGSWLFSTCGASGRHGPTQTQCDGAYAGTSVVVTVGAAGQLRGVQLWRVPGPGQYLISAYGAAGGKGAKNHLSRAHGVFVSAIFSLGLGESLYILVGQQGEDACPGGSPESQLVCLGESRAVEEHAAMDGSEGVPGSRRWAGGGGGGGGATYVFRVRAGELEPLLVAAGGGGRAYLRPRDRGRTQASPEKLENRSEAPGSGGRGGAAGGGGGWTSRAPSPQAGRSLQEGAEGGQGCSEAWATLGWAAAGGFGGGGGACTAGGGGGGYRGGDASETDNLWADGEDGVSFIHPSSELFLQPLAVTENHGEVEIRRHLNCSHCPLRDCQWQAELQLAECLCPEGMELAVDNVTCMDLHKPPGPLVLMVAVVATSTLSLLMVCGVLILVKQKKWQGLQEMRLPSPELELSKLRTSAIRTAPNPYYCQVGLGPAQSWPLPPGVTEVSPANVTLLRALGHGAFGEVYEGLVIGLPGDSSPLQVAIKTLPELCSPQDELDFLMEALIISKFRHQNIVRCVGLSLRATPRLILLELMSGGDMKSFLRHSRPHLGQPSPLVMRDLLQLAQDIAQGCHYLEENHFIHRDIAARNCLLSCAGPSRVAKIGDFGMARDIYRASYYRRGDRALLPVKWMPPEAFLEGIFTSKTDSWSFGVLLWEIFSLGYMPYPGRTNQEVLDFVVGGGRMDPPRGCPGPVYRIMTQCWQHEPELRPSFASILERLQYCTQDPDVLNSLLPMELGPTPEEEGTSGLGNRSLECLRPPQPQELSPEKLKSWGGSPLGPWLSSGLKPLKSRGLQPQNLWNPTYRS", "details": "at 0.1 µM", "units": {"inhibition": "%"}, "values": [{"smiles": "CN1CCC(C(=O)Nc2n[nH]c3nnc(-c4ccccc4)cc23)CC1", "inhibition": 3.64}, {"smiles": "COc1cc2ncn(-c3cc(OCc4ccccc4C(F)(F)F)c(C(N)=O)s3)c2cc1OC", "inhibition": 2.36}, {"smiles": "CCn1c(-c2nonc2N)nc2ccncc21", "inhibition": 1.29}, {"smiles": "COc1cc2ncn(-c3cc(OCc4ccccc4Cl)c(C(N)=O)s3)c2cc1OC", "inhibition": 1.19}, {"smiles": "CC1=C(C(=O)Nc2ccc3[nH]ncc3c2)C(c2ccc(Cl)c(Cl)c2)CC(=O)N1", "note": "(configuration not stated)", "inhibition": 1.06}, {"smiles": "CS(=O)(=O)CCN(CC#N)Cc1ccc(-c2ccc3ncnc(Nc4ccc(OCc5cccc(F)c5)c(Cl)c4)c3c2)o1", "inhibition": 1.4}, {"smiles": "Nc1ncnc2occ(-c3ccc(NC(=O)Nc4cccc(C(F)(F)F)c4)cc3)c12", "inhibition": 7.15}, {"smiles": "NC(=O)c1ccc(-c2nc(-c3ccccn3)c(-c3ccc4c(c3)OCO4)[nH]2)cc1", "inhibition": 3.03}, {"smiles": "O=C1NC(=O)C(N2CCc3ccccc32)=C1c1ccc(Cl)cc1", "inhibition": 2.8}, {"smiles": "O=C1NC(=O)C(c2ccc(Cl)cc2)=C1Nc1ccc(Cl)c(C(=O)O)c1", "inhibition": -1.15}, {"smiles": "NC(=O)c1cccc(Nc2nccc(Nc3cccc4[nH]ncc34)n2)c1", "inhibition": 4.75}, {"smiles": "CNC(=O)c1cncc(/C=C/c2c(Cl)cccc2Cl)c1", "inhibition": 3.47}, {"smiles": "COc1ccc(-c2coc3ncnc(N)c23)cc1", "inhibition": 3.02}, {"smiles": "Cc1nn(C)c2cc(N(C)c3ccnc(Nc4cccc(S(N)(=O)=O)c4)n3)ccc12", "inhibition": 5.42}, {"smiles": "O=C1NC(=O)C(c2cccc(Cl)c2)=C1Nc1ccc(O)c(Cl)c1", "inhibition": 0}, {"smiles": "O=C1Nc2ccc(C(=O)c3ccco3)cc2C1=Cc1cc(Cl)c(O)c(Cl)c1", "inhibition": 9.03}, {"smiles": "NS(=O)(=O)c1ccc(N/N=C2\\C(=O)Nc3ccc(C(=O)NCCc4c[nH]cn4)cc32)cc1", "inhibition": 5.2}, {"smiles": "Nc1nc(-c2ccc3c(c2)C(=Cc2cc(Br)c(O)c(Br)c2)C(=O)N3)cs1", "inhibition": 1.87}, {"smiles": "O=C(Nc1n[nH]c2nc(-c3ccco3)c(Br)cc12)C1CC1", "inhibition": 1.93}, {"smiles": "Cn1cc(C=C2C(=O)Nc3cccnc32)c2ccccc21", "inhibition": 2.72}, {"smiles": "CC1=C(C(=O)Nc2ccc3[nH]ncc3c2)C(c2ccc(F)cc2)NC(=O)N1", "note": "(configuration not stated)", "inhibition": 0.93}, {"smiles": "CCn1c(-c2nonc2N)nc2c(N3CCCC3)nccc21", "inhibition": 0.51}, {"smiles": "COc1cc2c(cc1Nc1nc(N3CCc4ccccc43)c3cc[nH]c3n1)N(C(=O)CN(C)C)CC2", "inhibition": 75.9}, {"smiles": "Cc1cccc(-c2n[nH]cc2-c2ccc3ncccc3n2)n1", "inhibition": 0.62}, {"smiles": "CCc1cccc(NC(=O)Nc2ccc(Oc3ccc4nc(NC(=O)OC)[nH]c4c3)cc2)c1", "inhibition": 1.87}, {"smiles": "COc1ccc(-c2nn3ncccc3c2-c2ccnc(Nc3ccc(Cl)c(C(F)(F)F)c3)n2)cc1", "inhibition": 2.25}, {"smiles": "Nc1ncnc2occ(-c3ccc(NC(=O)Nc4cc(C(F)(F)F)cc(C(F)(F)F)c4)cc3)c12", "inhibition": 2.1}, {"smiles": "CCn1c(-c2nonc2N)nc2cncc(C(=O)N3CC[C@H](N)C3)c21", "inhibition": 4.31}, {"smiles": "COC(=O)Nc1nc2cc(Oc3ccc(NC(=O)Nc4cccc(C(=O)O)c4)cc3)ccc2[nH]1", "inhibition": 0.33}, {"smiles": "[O-][S+]1CCN(Cc2ccc(-c3ccc4ncnc(Nc5ccc(OCc6ccccc6)c(F)c5)c4c3)o2)CC1", "inhibition": 2.21}, {"smiles": "COc1cc(C=NNc2ncnc3c2cnn3-c2ccccc2)ccc1O", "inhibition": 2.19}, {"smiles": "NCc1ccc(-c2nc(-c3ccc(Cl)c(O)c3)c(-c3ccncc3)[nH]2)cc1", "inhibition": 1}, {"smiles": "Cc1nnc(-c2ccc(C)c(-c3ccc(C(=O)Nc4cccc(C#N)c4)cc3)c2)o1", "inhibition": 2.14}, {"smiles": "CCn1c(-c2nonc2N)nc2c(C#CC(C)(C)O)nc(OC[C@@H](N)c3ccccc3)cc21", "inhibition": 0.55}]}]}
